“And” between values parts separate entries of the source, which are not always exact repeats. Equal values may be shown once. Where a name gives a salt, the structure may show the parent alone.
What was measured:
Assay in all cases: cell viability relative to vehicle control; higher = less cytotoxic
Settings in all cases: 10 µM
[1] = tested on: K562
How it was run: (§1)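 CRISPR-edited mutant clones and isogenic wild-type clones from four leukaemia lines were screened against Selleck bioactive, kinase and epigenetic probe libraries, with identity-inconsistent compounds excluded. Each compound was acoustically dispensed at a single 10 µM dose into 384-well plates holding 2000 cells in 50 µL medium per well. After 48 h the supernatant was removed and CellTiter-Glo luminescence was read. Viability was expressed as percent of the on-plate vehicle control and analysed in Genedata Screener.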

[2] = tested on: MARIMO
How it was run: as §1

[3] = tested on: MOLM14
How it was run: as §1

[4] = tested on: OCI-AML2
How it was run: as §1

Row | SMILES | cell viability ([1]; SRSF2 genotype: SRSF2 P95H/wt) | cell viability ([1]; SRSF2 genotype: SRSF2 wt/wt) [%] | cell viability ([2]; SRSF2 genotype: SRSF2 P95H/wt) [%] | cell viability ([2]; SRSF2 genotype: SRSF2 wt/wt) [%] | cell viability ([3]; SRSF2 genotype: SRSF2 P95H/wt) [%] | cell viability ([3]; SRSF2 genotype: SRSF2 wt/wt) [%] | cell viability ([4]; SRSF2 genotype: P95H/wt) [%] | cell viability ([4]; SRSF2 genotype: wt/wt) [%]
1 | COCCCC/C(=N\OCCN)c1ccc(C(F)(F)F)cc1 [Fluvoxamine maleate] | 94.3% and 95.6% | 98.9 | 80.8 | 91.5 | 87.8 | 98 | 93.9 | 88.2
2 | CN1CCN(C2CCN(C(=O)Nc3cc(Oc4ccc(NC(=O)C5(C(=O)Nc6ccc(F)cc6)CC5)c(F)c4)ccn3)CC2)CC1 [Golvatinib (E7050)] | 5.46% and 7.13% | 10.1 | 61.6 | 58.9 | 4.27 | 8.67 | 7.56 | 18.6
3 | Cc1[nH]c(/C=C2\C(=O)Nc3ccc(S(=O)(=O)Cc4c(Cl)cccc4Cl)cc32)c(C)c1C(=O)N1CCC[C@@H]1CN1CCCC1 | 0.5% and 0.24% | 81.8 | 76.3 | 87.6 | 42 | 46.8 | 0.12 | 0.09
4 | C[C@@H]1CCCC2=CC(=O)[C@@H]3[C@@H](C3(C)C)[C@]21C [Aristolone] | 107% and 96.8% | 101 | 95.8 | 103 | 112 | 99 | 98.3 | 109
5 | CCCCC1C(=O)N(c2ccccc2)N(c2ccccc2)C1=O [Phenylbutazone (Butazolidin, Butatron)] | 98.1% and 102% | 94.9 | 97.2 | 102 | 98 | 99.9 | 106 | 107
6 | COc1cc(C)c(/C=C/C(C)=C/C=C/C(C)=C/C(=O)O)c(C)c1C [Acitretin] | 87% and 91.6% | 90 | 79.1 | 88.1 | 87.4 | 89.2 | 32.6 | 52
7 | COC(=O)Nc1nc2cc(C(=O)c3ccc(F)cc3)ccc2[nH]1 [Flubendazole (Flutelmium)] | 18.9% and 30.8% | 27.6 | 9.3 | 12 | 8.51 | 43.1 | 6.97 | 11
8 | C[C@@H]1O[C@@H](O[C@H]2[C@H](O[C@H]3CC[C@@]4(C)[C@@H](CC[C@]5(C)[C@@H]4CC=C4[C@@H]6CC(C)(C)CC[C@]6(C(=O)O)CC[C@]45C)[C@]3(C)CO)OC[C@H](O[C@@H]3O[C@H](CO)[C@@H](O)[C@H](O)[C@H]3O)[C@@H]2O)[C@H](O)[C@H](O)[C@H]1O [Pulsatilla saponin D] | 0.56% and 0.59% | 0.55 | 0.46 | 0.67 | 0.5 | 0.59 | 0.5 | 0.54
9 | COc1cc(C=O)c([N+](=O)[O-])cc1OC | 104% | 110 | 95.3 | 92.6 | 95.8 | 109 | 111 | 125
10 | Cc1c(Cn2c(C)nc3c(C(=O)O)cc(N4CCOCC4)cc32)cccc1C(F)(F)F | 104% and 97.4% | 108 | 105 | 105 | 83.2 | 89.7 | 92.7 | 95.2
11 | N=c1ccn2c(n1)O[C@H]1[C@H](O)[C@@H](CO)O[C@H]12 [Cyclocytidine HCl] | 92.8% and 103% | 101 | 27.8 | 29 | 11.3 | 2.48 | 9.61 | 9.31
12 | CCN(Cc1ccncc1)C(=O)C(CO)c1ccccc1 (stereo unspecified) [Tropicamide] | 102% and 103% | 108 | 107 | 103 | 97.7 | 106 | 109 | 116
13 | CCc1cccc2c3c([nH]c12)C(CC)(CC(=O)O)OCC3 (stereo unspecified) [Etodolac (Lodine)] | 99.4% and 101% | 92.6 | 89.7 | 96.5 | 93 | 97.8 | 86.8 | 93.7
14 | NC(=O)[C@@H]1CCCN1C(=O)[C@H](Cc1c[nH]cn1)NC(=O)[C@@H]1CCC(=O)N1 [Protirelin] | 99.8% and 93.1% | 104 | 99.2 | 108 | 101 | 100 | 102 | 100
15 | COc1ccnc(C[S+]([O-])c2nc3cc(-n4cccc4)ccc3[nH]2)c1C (stereo unspecified) [Ilaprazole] | 90.7% and 95.4% | 92.4 | 87.3 | 105 | 99.9 | 101 | 82.5 | 97.3
16 | CC(C)(Oc1ccc(C2CC2(Cl)Cl)cc1)C(=O)O (stereo unspecified) [Ciprofibrate] | 101% and 96.8% | 97.7 | 89.6 | 106 | 98 | 99.4 | 94.3 | 110
17 | CCC[S+]([O-])c1ccc2[nH]c(NC(=O)OC)nc2c1 (stereo unspecified) [Albendazole Oxide (Ricobendazole)] | 88.8% and 83.5% | 80.6 | 85.7 | 88 | 88.2 | 95.4 | 87.8 | 95.5
18 | NC(=S)c1ccncc1 [Thioisonicotinamide] | 107% and 101% | 98.9 | 96.9 | 105 | 103 | 105 | 99.4 | 110
19 | Cc1ccc2c(c1)c1c(n2CCc2ccc(C)nc2)CCN(C)C1 [Latrepirdine 2HCl] | 88.7% and 89.9% | 80.2 | 73.8 | 82 | 74.4 | 84.6 | 73.7 | 76

Row | SMILES | cell viability ([1]; SRSF2 genotype: SRSF2 P95H/wt) | cell viability ([1]; SRSF2 genotype: SRSF2 wt/wt) [%] | cell viability ([2]; SRSF2 genotype: SRSF2 P95H/wt) [%] | cell viability ([2]; SRSF2 genotype: SRSF2 wt/wt) [%] | cell viability ([3]; SRSF2 genotype: SRSF2 P95H/wt) [%] | cell viability ([3]; SRSF2 genotype: SRSF2 wt/wt) [%] | cell viability ([4]; SRSF2 genotype: P95H/wt) [%] | cell viability ([4]; SRSF2 genotype: wt/wt) [%]
20 | S=C=Nc1cccc(NC(=S)NCCCCNC(=S)Nc2cccc(N=C=S)c2)c1 | 98.3% and 104% | 98.8 | 106 | 105 | 102 | 106 | 109 | 106
21 | CC(NC(=O)C(O)c1cc(F)cc(F)c1)C(=O)NC1C(=O)N(C)c2ccccc2-c2ccccc21 (stereo unspecified) | 99.5% and 96.4% | 99.2 | 96.1 | 97.8 | 102 | 105 | 98.7 | 96.8
22 | Nc1nc(=O)n([C@@H]2CS[C@H](CO)O2)cc1F [Emtricitabine] | 106% and 105% | 104 | 103 | 106 | 104 | 107 | 102 | 108
23 | Nc1ncnc2n[nH]c(Nc3ccc(F)cc3)c12 | 86.7% and 96.4% | 82.6 | 70 | 67.5 | 69.2 | 71.8 | 65.5 | 63.8
24 | CCc1cc(C(N)=S)ccn1 [Ethionamide] | 97.4% and 93.4% | 91.2 | 97 | 98.1 | 106 | 100 | 94.3 | 97.7
25 | CCCC(CCC)C(=O)O [Valproic acid] | 95.5% and 98.3% | 106 | 103 | 100 | 102 | 102 | 102 | 95.7
26 | CC(C)=CC(O)C/C(C)=C/COc1c2ccoc2cc2oc(=O)ccc12 (stereo unspecified) [Notopterol] | 72.4% and 82.5% | 76.1 | 64.7 | 57.1 | 71.2 | 56.4 | 51.5 | 43
27 | COc1ccc(CCC(=O)N(c2nccc3ccccc23)[C@@H]2CCCNC2)cc1 | 91.8% and 90.5% | 85.2 | 79 | 93.4 | 80.5 | 85.3 | 91 | 91.2
28 | CN1CC(O)c2cc(N=NC(N)=O)c(O)cc21 (stereo unspecified) [Carbazochrome] | 98.5% and 95.6% | 89.4 | 99.4 | 94.8 | 95.7 | 101 | 98.8 | 95.4
29 | CCCCNc1ncc(-c2ccc(CN3CCOCC3)cn2)c(NC2CCC(O)CC2)n1 (stereo unspecified) | 70.7% and 94.8% | 88 | 60.7 | 62.3 | 7.3 | 4.78 | 16.1 | 22.9
30 | CCOC(=O)C1=C(C)NC(C)=C(C(=O)OC)C1c1cccc(Cl)c1Cl (stereo unspecified) [Felodipine (Plendil)] | 72.9% and 78.2% | 79.9 | 79.2 | 88.8 | 78.4 | 86.3 | 78.9 | 87.1
31 | CN(C)CC/C=C1/c2ccccc2Sc2ccc(Cl)cc21 [Chlorprothixene] | 80.1% and 80.7% | 87.8 | 78.3 | 76.7 | 66.2 | 82.1 | 66.6 | 68.2
32 | CO[C@H]1/C=C\C=C(/C)C(=O)NC2=CC(=O)C(NCCN(C)C)=C(C[C@@H](C)C[C@H](OC)[C@H](O)[C@@H](C)/C=C(\C)[C@@H]1OC(N)=O)C2=O [17-DMAG HCl (Alvespimycin)] | 14% and 15.5% | 24 | 28.1 | 22.5 | 0.45 | 0.4 | 3.25 | 12
33 | CCOC(=O)c1ccc(NC(=O)O[C@H]2[C@H](OC(=O)Nc3ccc4c(c3)OCO4)[C@@H](OC(=O)Nc3ccc4c(c3)OCO4)[C@@H](OC)O[C@@H]2CO)cc1 | 89.5% and 99.2% | 93.3 | 103 | 106 | 100 | 101 | 99.3 | 103
34 | Cc1nc(N(C)C(=O)Cc2ccc(-c3ccccn3)cc2)sc1S(N)(=O)=O [Pritelivir (BAY 57-1293)] | 99.6% and 99.5% | 92.1 | 103 | 112 | 108 | 103 | 98.5 | 95.7
35 | COc1ccc(-c2cc(=O)c3c(O)cc(O[C@@H]4O[C@H](CO[C@@H]5O[C@@H](C)[C@H](O)[C@@H](O)[C@H]5O)[C@@H](O)[C@H](O)[C@H]4O)cc3o2)cc1 [Linarin] | 107% and 103% | 102 | 95.8 | 101 | 111 | 102 | 103 | 98.7
36 | O=C(NC(NC(=S)Nc1ccc(F)c([N+](=O)[O-])c1)C(Cl)(Cl)Cl)C(c1ccccc1)c1ccccc1 (stereo unspecified) | 6.8% and 10.6% | 17.6 | 35.5 | 30.2 | 1.5 | 4.68 | 1.61 | 4.06
37 | CC[C@H]1OC(=O)[C@H](C)[C@@H](O[C@H]2C[C@@](C)(OC)[C@@H](O)[C@H](C)O2)[C@H](C)[C@@H](O[C@@H]2O[C@H](C)C[C@H](N(C)C)[C@H]2O)[C@](C)(O)C[C@@H](C)[C@@H]2N[C@@H](COCCOC)O[C@H]([C@H]2C)[C@]1(C)O [Dirithromycin] | 98.3% and 98% | 98.5 | 97.1 | 109 | 98.7 | 102 | 94.6 | 107
